Only some compounds are listed: those with a hit (about 21% of all), similar ones and a draw of the others.
Pf growth 48h: P. falciparum growth inhibition at 48 hours (one generation); P. falciparum luciferase growth in erythrocytes, 48 h; Potency, µM (titrated, usually from 28.7 µM), actives largely listed as inhibitors; hit rate 5.9% among 310,000
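A one-generation exposure of luciferase-tagged malaria parasites in RPMI 1640/Albumax erythrocyte culture, 37 C and 5% CO2. Inhibition is inferred from decreased luminescence after adding detection reagent.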
Pf growth 96h: inhibits malaria parasite growth, 96 h | P. falciparum luciferase reporter growth, 96 h | Potency, µM (doses to about 28.7 µM), actives largely listed as inhibitors | hit rate 6.9% among 320,000
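Infected RBCs, 2% Hct / 0.05% parasitemia final; luciferase-reporter P. falciparum; cpd 96 h, 37 C, 5% CO2; luciferase detection reagent; luminescence.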
Shiga toxin inh: inhibitors of Shiga toxin in Vero cells | Vero cells, Shiga toxin protein synthesis inhibition reporter | inhibition, % at 38.7 µM | hit rate 9.2% among 290,000; in the data active = inhibition mostly above about 28%, no sharp cut-off; inactive = mostly below about 43%
HCV inhibitor: blocks hepatitis C virus; Huh7.5.1 HCVcc-Cre infection, luciferase reporter, 44 h; Potency, µM (series often up to 41.8 µM), usual class: inhibitors; hit rate 3.4% among 340,000
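Compounds are dispensed onto cells plated 4 h earlier at 1,000 per well, with HCVcc-Cre virus (about 0.5 moi) added next. Following 44 h of culture, luminescent signal is measured for 15 sec after 15 min with substrate at room temperature.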
CHX counter: counter-screen hit for Shiga toxin inhibitors, cycloheximide; cell reporter, cycloheximide protein synthesis inhibition counterscreen; max response, %; hit rate 12% among 300,000; AID 2314; in the data active = max response mostly above about 13%, no sharp cut-off; inactive = mostly below about 14%; note: read at 38.3 µM for the half of the compounds with a filed dose
AMA1-RON2 inh: disrupts binding of P. falciparum AMA1 to RON2; AlphaScreen AMA1-biotinylated RON2 peptide binding; Potency, µM (doses to about 58.2 µM), usual class: inhibitors; hit rate 0.2% among 360,000; AID 720542; note: nearly all actives have a fitted effect of over 45% in size
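AMA1 (3D7) with his tag at 25 nM final met compounds first, then biotinylated RON2 peptide at 25 nM; detection used donor plus acceptor beads, 10 µg/mL apiece, read by AlphaScreen after 30 min at room temperature.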
Numbers stand for hits; - = inactive; ? = inconclusive; . = no result shown; [ ] = dose if it differs, or a comment. Unless noted, calls come from the whole dose curve; as a rule, active = well fitted curve in the direction sought with a large enough effect; inconclusive = small, poorly fitted or top-dose-only effect, or another doubt; inactive = no such curve, though single readings can be large; an effect the other way counts as inactive or inconclusive.

SMILES	Pf growth 48h	Pf growth 96h	Shiga toxin inh	HCV inhibitor	CHX counter	AMA1-RON2 inh
COc1ccc(C(=O)NC(=S)Nc2ccc(N3CCCC3)cc2)cc1	-[5.75 µM]	-[5.75 µM]	-	-	16	-
Cc1cccc2c1-c1sc(C(=O)N3CCCCC3)cc1CO2	-	?	41	-	30	-
O=C(COC(=O)c1ccco1)Nc1nc2ccc([N+](=O)[O-])cc2s1	-	-	-	-	-	-
COc1ccccc1CNC(=O)c1ccccc1C(=O)NC(CC(C)C)C(=O)NCc1ccccc1OC (stereo unspecified)	-	?	-	-	-	-
Cc1ccc[n+](CC(=O)c2ccc(Cl)cc2)c1	-	0.83µM	-	-	-	-
Cc1cc(C)c(C(=O)COc2cccnc2[N+](=O)[O-])cc1C	-	.	-	-	-	-
COc1cc(/C=C(/C#N)c2nc3ccccc3[nH]2)ccc1OCC(=O)Nc1ccccc1C	?	1.5µM	-	-	-	-
O=C(NC1CCCCC1)C(c1cccnc1)N(CCc1ccccc1)C(=O)Cc1cccs1 (stereo unspecified)	13.1µM	-	-	-	-	-
CC(Sc1nc2ncc(Cl)cc2[nH]1)C(=O)NC1(C#N)CCCCC1 (stereo unspecified)	-	-	.	?	.	-
CC1NC(=O)c2cc3ccccc3cc2-n2c1nc1ccccc1c2=O (stereo unspecified)	.	.	.	.	.	-
C=CC(=O)NC(NC(=O)C=C)c1ccccc1F	?	9.28µM	-	-	-	-
C=CCCC(=O)Nc1nc(C)c(-c2csc(Nc3cc(OC)ccc3OC)n2)s1	?	13µM	-	3.2µM	-	-
CCn1c(NCc2ccc(OC)cc2)nc2ccccc21	-	-	22.7	-	12.0	-
c1ccc(-c2csc(CN3CCCCC3)n2)cc1	.	.	.	-	.	-
O=C(NNC(=O)C1CCC1)c1ccc(F)cc1	.	.	.	.	.	-
C[C@H](NC(=O)c1nc[nH]c1C(=O)N[C@@H](Cc1ccccc1)C(=O)OC(C)(C)C)C(=O)OC(C)(C)C	7.4µM	?	-	11µM	-	-
COc1ccc(CNC(=O)CN2C(=O)CSc3ccc(S(=O)(=O)N4CCOCC4)cc32)c(OC)c1	-	-	-	-	-	-
C[C@@H]1CCN(C(=O)[C@H](CCCNC(=N)N)NS(=O)(=O)c2cccc3c2NC[C@H](C)C3)[C@@H](C(=O)O)C1	-	-	.	.	.	.
Fc1ccc(Cn2ccc(-c3cnc(-c4ccccc4)s3)n2)cc1	.	-	-	10µM	39.3	-
Cn1c(=O)cc(C(=O)N/N=C/c2ccc(F)cc2)[nH]c1=O	-	-	-	-	-	-
COCCn1nnnc1CN1CCSCC1	-	-	-	-	-	-
COC1CCN(C(=O)c2ccc3oc(Cc4ccc(Cl)cc4)nc3c2)CC1	-	-	-	-	-	-
Cc1cc(OCC(=O)Nc2cc(C(C)(C)C)on2)ccc1[N+](=O)[O-]	-	?	-	-	-	-
CCOC(=O)c1ccc2c(c1)nc(SCC(=O)c1cc3ccccc3o1)n2CC	.	?	-	?	-	-
Cc1ccc(S(=O)(=O)N2CCCC2C(=O)Nc2ccc(O)cc2)cc1 (stereo unspecified)	-	5.2µM	-	-	-	-
SMILES	Pf growth 48h	Pf growth 96h	Shiga toxin inh	HCV inhibitor	CHX counter	AMA1-RON2 inh
COCCCNS(=O)(=O)c1cc2c3c(c1)C(C)C(=O)N3CCC2 (stereo unspecified)	-	-	-	-	-	-
O=S1(=O)C=C[C@@H](CO)N1Cc1ccc(Br)cc1	.	.	.	.	.	-
O=C(Cn1c(=O)n(Cc2ccco2)c(=O)c2c3c(sc21)CCCCC3)Nc1ccccc1	?	11.7µM	-	-	-	-
COc1cc(/C=C2\SC(=S)N(NC(=O)c3ccc(O)c(OC)c3)C2=O)ccc1O	-[0.00184 µM]	-	-	-	21.5	?
Cc1ccc(-c2nnn(C(C)C(=O)N3c4ccccc4CCc4ccccc43)n2)cc1 (stereo unspecified)	?	12µM	-	?	-	-
C/C(=N\Nc1ccccc1)c1c(O)cc(C)oc1=O	-	-	-	-	-	-
COC(=O)Cn1c(CCC(=O)O)ccc1-c1ccccc1	.	8.3µM	-	-	-	-

Compound activity (PubChem)
